Screens from PubChem.
Shown is part of a subset that was picked to be rich in hits.
Shiga toxin inh: Shiga toxin inhibition; inhibition, % at 38.7 µM; AID 2315; 9.2% of 290,000 active; Vero cells, Shiga toxin protein synthesis inhibition reporter; in the data active = inhibition mostly above about 28%, no sharp cut-off; inactive = mostly below about 43%; note: 0% is about no effect
AmpC inh detg: inhibitors of E. coli AmpC beta-lactamase with detergent. P00811. AmpC hydrolysis of nitrocefin, absorbance 480 nm, 0.01% Triton. 0.041% of 370,000 active. Potency, µM (series often up to 114 µM), for the others: top-dose activity change, negative = inhibition, actives largely listed as inhibitors;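 note: potency is the fitted concentration of half-maximal effect; 0% = no-compound wells and -100% = no-enzyme wells; nearly all actives have a fitted effect of over 25% in size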
Target sequence (P00811 whole entry, looked up): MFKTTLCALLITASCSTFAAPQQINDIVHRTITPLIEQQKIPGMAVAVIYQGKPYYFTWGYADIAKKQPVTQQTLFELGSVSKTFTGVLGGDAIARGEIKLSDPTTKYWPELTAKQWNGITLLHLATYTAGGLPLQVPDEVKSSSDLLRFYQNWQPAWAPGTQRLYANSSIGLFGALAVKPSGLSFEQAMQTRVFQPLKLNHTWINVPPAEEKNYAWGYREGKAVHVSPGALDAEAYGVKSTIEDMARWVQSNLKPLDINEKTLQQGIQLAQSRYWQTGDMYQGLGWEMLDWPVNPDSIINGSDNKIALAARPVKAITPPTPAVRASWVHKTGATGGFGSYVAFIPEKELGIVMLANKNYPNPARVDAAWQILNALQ
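20 mM phosphate pH 7.0 + 0.01% (detergent screen) or 0.0001% Triton X-100; 5.3 nM AmpC reagent; cpd preinc 15 min RT; nitrocefin (800 uM stock) to start; A480 q20 s × 4 min; Activity was normalised to no-enzyme and no-compound control wells.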
AMA1-RON2 inh: disrupts binding of P. falciparum AMA1 to RON2; AlphaScreen AMA1-biotinylated RON2 peptide binding; AID 720542; 0.2% of 360,000 active; Potency, µM (doses to about 58.2 µM), for inactives: at the highest dose activity change, negative = inhibition, actives largely listed as inhibitors;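 note: potency is the fitted concentration of half-maximal effect; 0% = vehicle wells and -100% = peptide control; nearly all actives have a fitted effect of over 45% in size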
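AMA1 (3D7) with his tag at 25 nM final met compounds first, then biotinylated RON2 peptide at 25 nM; detection used donor plus acceptor beads, 10 µg/mL apiece, read by AlphaScreen after 30 min at room temperature.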
AmpC no deterg: inhibitors of E. coli AmpC beta-lactamase without detergent; 0.52% of 330,000 active; P00811; Potency, µM (doses to about 57.1 µM), without a hit: top-dose activity change, negative = inhibition, actives largely listed as inhibitors; AmpC nitrocefin hydrolysis, absorbance 480 nm, 0.0001% Triton; AID 485341;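 note: potency is the fitted concentration of half-maximal effect; plate controls were no compound for no effect and no enzyme for full effect; nearly all actives have a fitted effect of over 20% in size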
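AmpC (5.3 nM in the dispensed reagent) in 20 mM phosphate pH 7.0 with 0.01% (detergent screen) or 0.0001% Triton X-100 was preincubated with compounds for 15 min at room temperature. Nitrocefin was then added from an 800 uM solution, and hydrolysis was followed at 480 nm.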
SARS PLpro yeast: SARS-CoV PLP inhibition in yeast; Potency, µM (highest dose often 32.9 µM), without a hit: at the top dose activity, positive = growth rescue, usual class: activators; S. cerevisiae expressing SARS-CoV PLpro, growth rescue; AID 485353; 0.19% of 330,000 active; calls by dose curve; note: potency is the fitted concentration of half-maximal effect; 0% is about no effect; nearly all actives have a fitted effect of over 55% in size
Cycloheximide cs: counter-screen for Shiga toxin inhibitors: cycloheximide protein synthesis inhibition. 12% of 300,000 active. AID 2314. max response, %. cell reporter, cycloheximide protein synthesis inhibition counterscreen; in the data active = max response mostly above about 13%, no sharp cut-off; inactive = mostly below about 14%; note: read at 38.3 µM for the half of the compounds with a filed dose; 0% is about no effect
* hit, by the source's call; ? = inconclusive; . = no result shown; ! = a repeat was not active. Unless noted, calls come from the whole dose curve; as a rule, active = well fitted curve in the direction sought with a large enough effect; inconclusive = small, poorly fitted or top-dose-only effect, or another doubt; inactive = no such curve, though single readings can be large; an effect the other way counts as inactive or inconclusive.

SMILES	Shiga toxin inh	AmpC inh detg	AMA1-RON2 inh	AmpC no deterg	SARS PLpro yeast	Cycloheximide cs
CCc1ccc2c(c1)c(=O)c(S(=O)(=O)c1ccc(F)cc1)cn2CC(=O)Nc1ccc(C)cc1C	.	2.2%	.	.	.	.
Cc1csc(SCC(=O)c2cc(C)n(Cc3cccs3)c2C)n1	31.6*	-8.4%	31.8%	-19.6%	-10.3%	16.8*
CC(=O)Oc1cccc(C)c1	182.6*!	.	.	.	.	75.3*!
CSc1ccc(C(=O)C2CCCN(C(=O)c3ccsc3)C2)cc1 (configuration not stated)	28.9	1.8%	-0.8%	20.6%	0.0%	6.3
O=C(O)c1ccc(/C=C/c2ccc3cccc(O)c3n2)cc1	81.9*	-5.8%	84.8%	-35.4%	-6.6%	41.1*
COc1ccc(NC(=S)N(C)CC2COc3ccccc3O2)cc1 (configuration not stated)	73.1*	0.9%	11.4%	-12.4%	-1.2%	24.2*
O=C(CCCCCn1c(SCc2ccncc2)nc2ccccc2c1=O)NCc1ccco1	-8.0	?	0.5%	47.6%	9.7%	-2.9
Cc1ccccc1NC(=O)CN1CCN(Cc2ccccc2)CC1	-20.4	5.7%	15.8%	26.2%	2.9%	-3.6
CC(NC(=O)NC1CCCCC1)C(c1cccs1)N1CCN(C)CC1 (configuration not stated)	-3.0	?	3.3%	-3.2%	1.1%	1.4
Cc1c(C)n(C)c2ccc(C(=O)N3CCN(c4ccccc4)CC3)cc12	10.8	-2.7%	?	42.0%	-34.1%	-3.6
CCCCN(CCCC)c1ncnc2c1cnn2-c1cccc(C)c1	.	-4.3%	.	.	.	.
COc1cc(/C=C(\C#N)C(=O)Nc2ccccc2F)ccc1OCCN1CCOCC1	13.5	-9.5%	-17.5%	33.0%	-2.2%	25.0*
Cc1ccc(NC(=O)C2CCN(c3nc(C)cc(C)n3)CC2)cc1	8.9	4.8%	25.8%	-4.8%	-1.4%	3.8
Cc1ccsc1C(=O)C1CCCN(Cc2cnc(N(C)C)s2)C1 (configuration not stated)	-3.3	3.0%	.	42.4%	-0.9%	3.2
CC(C)CC1c2[nH]c3ccccc3c2CCN1C(=O)c1cnccn1 (configuration not stated)	75.7*	-2.4%	-7.3%	10.5%	0.8%	51.3*
CCc1nc2c(OCCC3CCCCC3)cccn2c1N(C)C(=O)COc1ccccc1	.	.	6.0%	.	.	.
COc1ccc2oc(=Nc3ccc(C(=O)O)cc3)c(C(=O)NCc3ccco3)cc2c1	23.0	?	-1.0%	-6.0%	0.1%	7.4
CCOC(=O)c1[nH]c(C)c(/C(O)=C2\C(=O)C(=O)N(CCCN3CCOCC3)C2c2cccs2)c1C (configuration not stated)	57.4	2.4%	13.5%	-22.9%	-1.5%	18.8*
[O-]/[N+](=C/c1cccnc1)c1ccc(Br)cc1	93.5*	?	10.0%	-22.2%	1.1%	37.0*
CCOC(=O)c1cc(-c2ccccc2)sc1N	58.6*	-9.4%	-3.3%	-55.5%	13.8%	36.5*
COc1cc(/C=C/C(=O)N2C(=O)c3cccc(N)c3C2=O)cc(OC)c1OC	11.4	1.1%	0.0%	-16.8%	-19.4%	-3.1
COc1ccc(N=c2oc3c(OC)cccc3cc2C(=O)NCc2ccco2)c(OC)c1	60.1	8.3%	-14.0%	-13.8%	-4.4%	23.2*
CC(=O)c1ccc(Oc2cc(C)nc(N3CCOCC3)n2)cc1	19.9	-13.2%	-3.6%	-4.0%	6.0%	12.6*
O=C(c1ccccc1)n1ccc(-c2cnc(-c3ccccc3)s2)n1	97.3*	0.1%	7.4%	-20.3%	-22.5%	39.9*
Clc1cc(Cl)c(OCc2nc(-c3ccccn3)no2)cc1Cl	125.4*	5.4%	2.2%	22.8%	-1.2%	47.4*
SMILES	Shiga toxin inh	AmpC inh detg	AMA1-RON2 inh	AmpC no deterg	SARS PLpro yeast	Cycloheximide cs
N=C1/C(=C/c2ccc(OCc3ccccc3F)cc2)C(=O)N=C2SC(CC(=O)N3CCOCC3)=NN12	84.7*	-7.0%	55.1%	0.8%	-8.5%	22.5*
CCOC(=O)c1c(NC(=O)c2cc(C)oc2C)sc(C(=O)Nc2ccc(Cl)cc2)c1C	40.0	-7.1%	-11.6%	-52.6%	1.4%	24.4*
Oc1ccccc1N=Cc1c(O)ccc2ccccc12	38.6*	-7.9%	-6.9%	-45.6%	-5.6%	10.6*
CCOC(=O)[C@H]1[C@H]2COc3ccc(Cl)cc3[C@@H]2N2C(=O)c3cc(F)c(F)cc3NC(=O)[C@@]12C	.	-14.3%	-26.6%	-53.5%	0.5%	.
CCOc1ccccc1/C=N/NC(=O)CNC(=O)c1ccc(S(=O)(=O)N2CCOCC2)cc1	-3.4	-8.1%	3.4%	-10.8%	9.0%	-1.8
COc1cc(NC(=O)c2cc(CC(C)C)on2)c(OC)cc1Cl	8.7	-5.9%	2.2%	?	-8.5%	-2.2
CCOc1ccc(OCc2cccc(C(=O)N/N=C/c3cccnc3)c2)cc1	165.8*	-2.6%	13.0%	13.2%	7.6%	88.3*
NC(=O)C1CCN(Cc2nc3ccccc3c(=O)[nH]2)CC1	5.0	0.5%	29.4%	-18.7%	4.0%	-1.4
N#C/C(C(=O)NCc1ccco1)=C1/SC(Cc2ccc(Cl)cc2)C(=O)N1c1ccccc1 (configuration not stated)	-25.7	?	-1.1%	-6.2%	4.6%	18.2*
CC(=O)N(C)c1ccc(N=Cc2c(O)ccc3ccccc23)cc1	25.2*	?	6.7%	-2.4%	-2.3%	17.4*
CCOc1ccc(NC(=S)N2CCC(C(O)(c3ccccc3)c3ccccc3)CC2)cc1	4.7	1.7%	15.8%	-20.8%	15.0%	13.6
CCOC(=O)COn1c(=O)c(-c2cccs2)[n+]([O-])c2ccccc21	30.4	0.6%	2.4%	-25.8%	-2.1%	33.0*
O=C(NCCc1ccccc1)c1cnc(Cl)c(Cl)c1	105.3*	?	-6.2%	-20.0%	-1.9%	30.9*
CN1CCCCc2c1nc1ccccc1c2N (tested in a mixture with another compound)	59.5	0.0%	-0.3%	-23.5%	-6.9%	0.7
COc1ccccc1NC(=O)CN1CCN(CC(=O)Nc2ccc(F)cc2F)CC1	92.1*	2.7%	7.2%	-13.0%	0.0%	32.2*
CC(=O)Nc1ccc(/C=C/c2nc3ccccc3o2)cc1	100.9*	-14.5%	5.4%	9.2%	-6.6%	53.7*
Cc1cccc(NC(=O)c2c(C)nc3ccccn23)c1	79.9*	-14.5%	-5.2%	-4.6%	-2.8%	28.7*
O=C(Nc1ccc2c(c1)OCO2)c1cc(C2CCCCN2C(=O)c2ccc3ccccc3c2)on1 (configuration not stated)	.	.	-1.6%	.	.	.
N/C(=N\OC(=O)/C=C/c1ccccc1)c1ccccn1	30.2	1.3%	9.4%	-13.1%	-2.0%	20.2*
O=[N+]([O-])c1ccc(N2CCc3ccccc3C2)nc1	53.6*	1.1%	-2.3%	-19.2%	-22.7%	27.8*
Cc1c(C(=O)NCc2ccccn2)oc2ccc(Br)cc12	.	-11.0%	9.5%	39.3%	6.1%	.
CCOC(=O)c1cn2ccc(C)cc2n1	76.8*	-10.9%	5.1%	-12.3%	-1.0%	29.0*
Cc1ccc(N/C(SCc2ccccc2C)=C(/C#N)C(=O)NCc2ccco2)cc1C	10.5	-20.2%	-11.1%	-35.8%	0.9%	15.9
